Assay outcomes: PubChem, National Center for Advancing Translational Sciences (NCATS)
FMDV antiviral – High Throughput Screening for Foot and Mouth Disease Virus Antivirals; FMDV antiviral cell-based qHTS; Potency, µM (titrated, usually from 57.9 µM), for the others: at the highest dose activity change, negative = inhibition, usual class: inhibitors; actives 1.2% (n = 410,000); calls by dose curve; tested in HEK293T cells; also: read-out not given here; potency is read from the fitted curve at half-maximal effect; nearly all actives have a fitted effect of over 45% in size
Sm TGR block – qHTS Assay for the Inhibitors of Schistosoma Mansoni Peroxiredoxins; purified TGR, DTNB reduction, TNB absorbance 405 nm; actives 3% (n = 360,000); Schistosoma mansoni thioredoxin glutathione reductase (TGR), Q962Y6; AID 485364, 2010; Potency, µM (doses to about 114 µM), inactives show at the highest dose activity change, negative = inhibition, hits mostly inhibitors; also: potency is read from the fitted curve at half-maximal effect; nearly all actives have a fitted effect of over 60% in size
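Kinetic colorimetric format: TGR-catalysed, NADPH-driven DTNB reduction monitored via TNB absorbance. Enzyme dispensed at 20 nM; compound exposure 15 min at room temperature before reaction start.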
HCV inhibitor – qHTS Assay for Inhibitors of Hepatitis C Virus (HCV) | Huh7.5.1 HCVcc-Cre infection, luciferase reporter, 44 h | AID 651820, 2012 | Potency, µM (highest dose often 41.8 µM), for the others: at the top dose activity change, negative = inhibition, hits mostly inhibitors | actives 3.4% (n = 340,000); also: potency is read from the fitted curve at half-maximal effect
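Infectious HCV cell culture screen: compound-treated cells (1,000/well, pre-plated 4 h) are infected with HCVcc-Cre at roughly 0.5 moi and grown 44 h. Infection is quantified by luciferase signal after 15 min substrate incubation at room temperature.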
VACV Venus inh – qHTS for Stage-Specific Inhibitors of Vaccinia Orthopoxvirus: Venus Reporter Primary qHTS. Vaccinia virus Venus reporter expression, fluorescence. Potency, µM (series often up to 36.5 µM), for the others: top-dose activity change, negative = inhibition, hits mostly inhibitors. actives 0.46% (n = 330,000); calls by dose curve; tested in A549 cells; also: potency is read from the fitted curve at half-maximal effect; nearly all actives have a fitted effect of over 30% in size
HCMV inh – qHTS Assay for inhibitors of the human cytomegalovirus (HCMV). HFF cells, HCMV-luciferase reporter, 72 h; active compounds read low. activity change, negative = inhibition, % at 57.5 µM. actives 4.5% (n = 410,000); in the data active = activity change below about -60%; inconclusive = no clear call, values can overlap the other calls; inactive = above about -39%
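Screen run at 2 compound doses on HFFs infected with reporter HCMV, MOI 1 PFU/cell. Luciferase activity from cell lysates at 72 h post infection gave inhibition relative to buffer-only and Salinomycin wells.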
Vaccinia mCherry – qHTS for Stage-Specific Inhibitors of Vaccinia Orthopoxvirus: mCherry Reporter Primary qHTS; Vaccinia virus mCherry reporter infection, fluorescence; actives 0.63% (n = 310,000); Potency, µM (top dose mostly 36.5 µM), for the others: at the highest dose activity change, negative = inhibition, hits mostly inhibitors; calls by dose curve; tested in A549 cells; also: potency is read from the fitted curve at half-maximal effect; nearly all actives have a fitted effect of over 35% in size
* = called active by the depositor; i = inactive; ? = inconclusive; nt = no result given; ! = not active in a repeat; [ ] = remark or other dose. This is a sample that favours compounds with a hit; in the whole collection about 9.3% have one here. Unless noted, calls follow the shape of the dose curve; as a rule, active = well fitted curve in the direction sought with a large enough effect; inconclusive = small, poorly fitted or top-dose-only effect, or another doubt; inactive = no such curve, though single readings can be large; an effect the other way counts as inactive or inconclusive. % is scaled to controls: 0 for no effect and ±100 for the full control effect.

SMILES	FMDV antiviral	Sm TGR block	HCV inhibitor	VACV Venus inh	HCMV inh	Vaccinia mCherry
O=C(NCCc1ccccc1)C1CCN(S(=O)(=O)N2CCC3(CC2)OCCO3)CC1	-9.1%	-14.3%	19.9%	-3.0%	nt	-6.7%
COc1ccc(NC(=S)NC2CCCCC2)c(OC)c1	40.3%	-9.6%	-17.0%	-11.2%	-25.5	-14.5%
O=C(CCCCCNC(=S)Nc1ccc(Cl)cc1)C[N+](=O)[O-]	5.0%	-22.6%	-16.1%	3.4%	24.0	-14.6%
CSc1ccccc1C(=O)NC(C)c1ccc(-n2ccnc2)cc1 (stereo not given)	-23.1%	5.62µM*	-4.7%	-9.0%	-11.9	i
CCOC(=O)c1cn2nc(Oc3ccc(C(=O)OC)cc3)ccc2n1	-10.2%	8.6%	-5.7%	5.3%	12.2	i
CC(C)C[C@@H]1NC(=O)[C@H](C(C)C)NC(=O)c2cc([N+](=O)[O-])cc(I)c2NCC[C@@H](C(N)=O)NC1=O	-27.4%	-19.0%	-5.4%	-3.9%	nt	-0.5%
Cn1c(-c2ccccc2)cnc1SCC(=O)N1CCCCC1	15.8µM*	-4.7%	7.0%	-30.1%	-1.0	nt
Cn1c(-c2ccccc2)cnc1SCC(=O)NCc1ccco1	nt	39.8µM*	-4.6%	-3.6%	-29.8	-6.5%
c1ccc(-c2nnc(N3CCN(c4ccccn4)CC3)c3ccccc23)cc1	-17.8%	6.3%	14.1µM*	nt	?	nt
CS(=O)(=O)N(CC(=O)N1CCCCCC1)c1ccc(Br)cc1	-4.3%	-18.9%	-11.0%	nt	-13.1	nt
COCCn1c(SCC(=O)NC2CCCC2)nc2ccccc2c1=O	-13.1%	5.5%	13.4%	-10.1%	-99.7*	-9.0%
Cc1cccc(C)c1-n1nnnc1C(C1CC1)N1CCC(n2c(=O)[nH]c3ccccc32)CC1 (stereo not given)	?	nt	nt	-18.0%	-15.1	1.0%
COc1ccc([N+](=O)[O-])cc1NC(=S)NC(NC(C)=O)C(Cl)(Cl)Cl (stereo not given)	-5.4%	-10.4%	?	nt	-6.3	nt
CSCCC(NC(=O)c1ccccc1)C(=O)N1CCN(C(c2ccccc2)c2ccccc2)CC1 (stereo not given)	?	-28.0%	12.6µM*	?	-18.7	?
COc1cc(NS(=O)(=O)c2ccc(NC(=S)NC(=O)CC(C)C)cc2)nc(OC)n1	94.1%	?	9.0%	?	20.2	11.2µM*
COc1ccc(C)cc1NCc1cc(=O)oc2cc(-c3ccccc3)c(O)cc12	2.8%	-14.1%	?	?	31.4	-23.0%
CCCc1cc(N2CCCC(C(=O)Nc3ccc(OC)cc3OC)C2)n2ncnc2n1 (stereo not given)	?	3.8%	-27.9%	nt	?	nt
COc1cccc(-c2nnc(SCC(=O)Nc3ccc4c(c3)OCCO4)n2Cc2ccco2)c1	-14.4%	-24.8%	-18.3%	-20.1%	-30.8	nt
COc1ccc(-n2nnnc2C(c2cc3ccccc3o2)N2CCC(n3c(=O)[nH]c4ccccc43)CC2)cc1 (stereo not given)	?	nt	nt	?	-100.3*	?
CCc1c(C)nc2ncnn2c1N1CCC(C(=O)Nc2ccc(C)cc2)CC1	-23.6%	32.0%	?	-27.7%	-86.0*	-10.1%
O=P(Cc1ccccc1O)(c1ccccc1)c1ccccc1	13.4%	-2.6%	1.7%	1.9%	2.5	-12.4%
Cc1ccccc1CN1C(=O)CS/C1=N/N=C/c1ccco1	-14.6%	11.2µM*	?	-13.6%	9.2	-17.1%
COc1ccc(-n2c(-c3ccccc3Br)nc3ccccc3c2=O)cc1	-5.4%	1.4%	-15.8%	-7.9%	-62.8*	i
O=C(CNC(=O)N1CC(=O)Nc2ccccc21)NCCCc1ccccc1	-20.4%	nt	nt	-8.1%	-6.4	i
CCOC(=O)c1c(C)oc2nc(C)nc(N3CCN(c4ccc(C)cc4C)CC3)c12	9.4%	-5.0%	nt	-9.0%	15.1	-12.0%
SMILES	FMDV antiviral	Sm TGR block	HCV inhibitor	VACV Venus inh	HCMV inh	Vaccinia mCherry
COc1ccc(O)c(CNn2c(-c3ccc(Br)cc3)nc3ccccc3c2=O)c1	?	-5.3%	-10.0%	-5.3%	-74.3*	-21.0%
CS(=O)(=O)N1CCCCC1c1cc(C(=O)NCc2ccc(Cl)c(Cl)c2)no1 (stereo not given)	-10.6%	nt	nt	38.4%	7.8	55.6%
COc1ccc(CN2CCN(C(=O)c3ccccc3F)CC2)c(OC)c1OC	-11.0%	nt	7.6%	4.0%	23.9	-5.0%
Cc1cccc(-c2cc3nc4c(c(N5CCOCC5)n3n2)CCCC4)c1	-25.7%	-13.0%	?	-20.1%	48.4	?
ClC(Cl)c1nnc(-c2ccccc2)c(-c2c[nH]c3ccccc23)n1	-19.9%	-12.5%	?	?	-86.5*	?
CCOC1=C2[C@H](c3ccccc3)N(S(=O)(=O)c3ccc(C)cc3)[C@H](C(C)C)[C@H]2C(C#N)(C#N)C(C#N)(C#N)C1	nt	nt	nt	nt	-76.4*	nt
Cc1cccc(C)c1-n1nnnc1C(c1cccs1)N1CCC(n2c(=O)[nH]c3ccccc32)CC1 (stereo not given)	?	nt	nt	-16.8%	-76.8*	9.7%
c1ccc(C[n+]2csc3ccccc32)cc1	26.2%	4.47µM*	-10.8%	nt	61.4	nt
CC(Nc1oc(-c2ccc(COc3ccccc3)o2)nc1C#N)c1ccccc1 (stereo not given)	-12.7%	-11.5%	nt	-28.8%	-79.0*	?
COc1ccc(OC)c(NC(=O)Cn2ccn(-c3ccc(F)cc3)c(=O)c2=O)c1	-4.0%	5.5%	nt	-5.4%	-0.6	-6.3%
O=C(c1ccc(COc2ccccc2Cl)o1)N1CCN(Cc2ccc3c(c2)OCO3)CC1	35.5µM*!	-23.9%	?	-16.0%	0.7	i
CSCCC(NC(=O)c1ccc(Cl)cc1Cl)C(=O)N1CCN(C(=O)c2ccccc2)CC1 (stereo not given)	-14.4%	nt	-23.0%	nt	0.0	nt
CN1/C(=C\C=N\NC(=O)c2ccc(O)cc2)C(C)(C)c2ccccc21	28.2µM*	2.0%	?	38.0%	-90.3*	i
COc1ccc(C(=O)NCCN2CCN(C(=O)c3ccc(OC)c(OC)c3)CC2)cc1OC	-6.1%	-2.9%	-1.3%	-3.6%	11.9	-11.7%
CCCCN(CC)CCCNC(=O)c1cc2c(=O)[nH]c3ccccc3c2s1	-15.8%	44.7µM*	?	-10.0%	?	-8.6%
CCCc1nc2oc3c(NCCOCCO)ncnc3c2c2c1COC(C)(C)C2	?	6.7%	-13.3%	nt	-101.7*	nt
Cc1cc(C)nc(SCC(=O)N2CCCCC2)n1	-7.6%	9.1%[11.4 µM]	9.4%	-6.6%	-29.7	nt
O=C(CCSCCC(=O)NN=Cc1ccccc1)NN=Cc1ccccc1	14.3%	nt	6.8%	-1.4%	-2.1	-1.0%
O=C(Cn1nnc(-c2cccs2)n1)NCc1ccco1	-4.0%	-3.9%	15.9%	-6.0%	-5.8	i
